Experimental data: PubChem BioAssay AID1159580 (chemical genetic matrix, 2015)
Hit rate of the full screen: of about 5,500 compounds, about 2,000 (36%) were called active. Another 18% or so got no clear call; they are omitted. No stated cut-off is given here; in the data, active means normalized growth mostly below about 0.91 (no sharp cut-off); inconclusive means no clear call, values can overlap the other calls; inactive means mostly above about 0.92. Some of the results follow.

Assay: chemical genetic growth profiling, strain panel (AID 1159580);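 further: tested at 20 µM; growth read once vehicle control cultures reached saturation at 30 °C; 1 = growth at the plate median or of vehicle wells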
Settings: S. cerevisiae deletion strains, growth OD

Measured: normalized growth

CCN(CC)CCOCCOC(=O)C1(c2ccccc2)CCCC1
inactive: locus YAL013W, strain DEP1, stronger effect = lower value 0.986 | locus YAL021C, strain ccr4, stronger effect = lower value 0.986 | locus YAL026C, strain drs2, stronger effect = lower value 0.995 | locus YAL030W, strain snc1, stronger effect = lower value 0.992 | locus YAL040C, strain CLN3, stronger effect = lower value 0.988 | locus YBL061C, strain skt5, stronger effect = lower value 0.996 | locus YBR009C, strain hhf1, stronger effect = lower value 0.997 | locus YBR023C, strain chs3, stronger effect = lower value 0.987 | locus YBR171W, strain sec66, stronger effect = lower value 0.987 | locus YBR231C, strain swc5, stronger effect = lower value 0.982 | locus YBR279W, strain paf1, stronger effect = lower value 0.995 | locus YCL011C, strain gbp2, stronger effect = lower value 0.99 | locus YCL016C, strain dcc1, stronger effect = lower value 0.998 | locus YCL061C, strain MRC1 (second series), stronger effect = lower value 0.994 | locus YCL061C, strain MRC1, stronger effect = lower value 0.989 | locus YCL069W, strain vba3, stronger effect = lower value 0.994 | locus YCR088W, strain abp1, stronger effect = lower value 0.981 | locus YDL005C, strain med2, stronger effect = lower value 0.988 | locus YDL040C, strain nat1, stronger effect = lower value 0.998 | locus YDR001C, strain nth1, stronger effect = lower value 0.999 | locus YDR069C, strain doa4, stronger effect = lower value 0.984 | locus YDR137W, strain rgp1, stronger effect = lower value 0.981 | locus YDR150W, strain NUM1, stronger effect = lower value 0.995 | locus YDR159W, strain sac3, stronger effect = lower value 0.99 | locus YDR195W, strain ref2 0.966 | locus YDR297W, strain sur2, stronger effect = lower value 0.989 | locus YDR334W, strain swr1, stronger effect = lower value 0.995 | locus YDR335W, strain msn5, stronger effect = lower value 0.996 | locus YDR392W, strain spt3, stronger effect = lower value 1.01 | locus YEL003W, strain gim4, stronger effect = lower value 0.999 | locus YEL037C, strain rad23, stronger effect = lower value 0.999 | locus YEL061C, strain CIN8 (second series), stronger effect = lower value 0.999 | locus YER002W, strain NOP16, stronger effect = lower value 1 | locus YER015W, strain faa2, stronger effect = lower value 0.992 | locus YER016W, strain bim1, stronger effect = lower value 0.995 | locus YER111C, strain swi4, stronger effect = lower value 0.985 | locus YER155C, strain BEM2 (second series), stronger effect = lower value 0.992 | locus YFR010W, strain ubp6, stronger effect = lower value 1 | locus YGL167C, strain pmr1, stronger effect = lower value 0.991 | locus YGL173C, strain kem1, stronger effect = lower value 0.999 | locus YGL227W, strain vid30, stronger effect = lower value 0.981 | locus YGL240W, strain doc1, stronger effect = lower value 0.998 | locus YGL253W, strain hxk2, stronger effect = lower value 0.989 | locus YGR078C, strain PAC10, stronger effect = lower value 0.972 | locus YGR229C, strain SMI1, stronger effect = lower value 0.979 | locus YHR013C, strain ard1, stronger effect = lower value 0.969 | locus YHR027C, strain rpn1, stronger effect = lower value 0.996 | locus YHR030C, strain SLT2, stronger effect = lower value 0.967 | locus YHR079C, strain IRE1, stronger effect = lower value 0.975 | locus YHR142W, strain chs7, stronger effect = lower value 0.99 | locus YJL092W, strain hpr5, stronger effect = lower value 0.997 | locus YJL095W, strain BCK1 (second series), stronger effect = lower value 0.992 | locus YJL095W, strain BCK1, stronger effect = lower value 0.966 | locus YJL115W, strain asf1, stronger effect = lower value 0.996 | locus YJL129C, strain trk1, stronger effect = lower value 0.994 | locus YJL154C, strain vps35, stronger effect = lower value 0.998 | locus YJL164C, strain tpk1, stronger effect = lower value 0.977 | locus YJL166W, strain qcr8, stronger effect = lower value 0.997 | locus YJL187C, strain SWE1, stronger effect = lower value 0.996 | locus YJR066W, strain TOR1, stronger effect = lower value 0.917 | locus YJR075W, strain HOC1, stronger effect = lower value 0.99 | locus YKL160W, strain elf1, stronger effect = lower value 1 | locus YKR026C, strain gcn3, stronger effect = lower value 0.98 | locus YKR091W, strain srl3, stronger effect = lower value 0.992 | locus YLL001W, strain dnm1, stronger effect = lower value 0.994 | locus YLL026W, stronger effect = lower value 0.99 | locus YLL041C, strain sdh2, stronger effect = lower value 1 | locus YLR027C, strain aat2, stronger effect = lower value 0.993 | locus YLR113W, strain HOG1, stronger effect = lower value 0.931 | locus YLR221C, strain rsa3, stronger effect = lower value 0.987 | locus YLR258W, strain gsy2, stronger effect = lower value 0.979 | locus YLR262C, strain YPT6 (second series), stronger effect = lower value 0.947 | locus YLR320W, strain mms22, stronger effect = lower value 0.99 | locus YLR342W, strain FKS1, stronger effect = lower value 0.987 | locus YLR357W, strain rsc2, stronger effect = lower value 0.975 | locus YLR370C, strain arc18, stronger effect = lower value 0.998 | locus YLR384C, strain iki3, stronger effect = lower value 0.992 | locus YML120C, strain ndi1, stronger effect = lower value 0.989 | locus YMR058W, strain fet3, stronger effect = lower value 0.999 | locus YMR125W, strain sto1, stronger effect = lower value 0.987 | locus YMR129W, stronger effect = lower value 0.997 | locus YMR205C, strain PFK2, stronger effect = lower value 0.986 | locus YMR231W, strain pep5, stronger effect = lower value 0.996 | locus YMR307W, strain GAS1, stronger effect = lower value 0.986 | locus YNL071W, strain lat1, stronger effect = lower value 1.02 | locus YNL175C, strain NOP13, stronger effect = lower value 1.02 | locus YNL183C, strain NPR1, stronger effect = lower value 0.915 | locus YNL197C, strain WHI3, stronger effect = lower value 0.994 | locus YNL209W, strain ssb2, stronger effect = lower value 0.998 | locus YNL224C, strain SQS1, stronger effect = lower value 1 | locus YNL248C, strain rpa49, stronger effect = lower value 1.01 | locus YNL322C, strain KRE1 (second series), stronger effect = lower value 0.99 | locus YNL322C, strain KRE1, stronger effect = lower value 1.01 | locus YNR049C, strain mso1, stronger effect = lower value 0.989 | locus YOR001W, strain rrp6, stronger effect = lower value 0.994 | locus YOR070C, strain gyp1, stronger effect = lower value 0.999 | locus YOR080W, strain dia2, stronger effect = lower value 0.989 | locus YOR083W, strain WHI5 (second series), stronger effect = lower value 0.996 | locus YOR083W, strain WHI5, stronger effect = lower value 1 | locus YOR106W, strain vam3, stronger effect = lower value 1.02 | locus YOR231W, strain MKK1, stronger effect = lower value 0.983 | locus YOR265W, strain rbl2, stronger effect = lower value 0.988 | locus YOR270C, strain vph1, stronger effect = lower value 0.999 | locus YOR290C, strain snf2, stronger effect = lower value 0.992 | locus YPL051W, strain arl3, stronger effect = lower value 0.989 | locus YPL055C, strain LGE1, stronger effect = lower value 0.996 | locus YPL078C, strain atp4, stronger effect = lower value 0.994 | locus YPL106C, strain sse1, stronger effect = lower value 0.995 | locus YPL240C, strain hsp82, stronger effect = lower value 0.995 | locus YPL241C, strain CIN2, stronger effect = lower value 0.995 | locus YPL256C, strain CLN2, stronger effect = lower value 0.959
